Among the data in PubChem BioAssay are composite z-score, composite Z-score and z-score values, retold here.

Calls of active or inactive are those of the source.

Assay [1] has as its target Albumin (Bos taurus) (UniProt P02769). Briefly: compounds binding labelled BSA control protein – biochemical, small-molecule microarray, Alexa647 label, 635/667 nm fluorescence, artefact control for SMM control protein annotation, profiling panel (AID 1118).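 Also: score merges 667 nm emission intensity and signal-to-noise per printed compound spot.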 The following applies: BSA-A647 binding, fluorescence 635 nm, higher = more signal.
Assay [2] is described as follows: probe aXIP binding to arrayed compounds – biochemical, NeuroSMM set, 635/667 nm fluorescence, primary screen (AID 1119).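 Also: probe is the protein aXip251-270 applied at 1 µg/mL to compound-printed slides; binding of probe to printed compounds measured as 667 nm fluorescence plus signal to noise.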 The following applies: small-molecule microarray, higher = more signal, called active from +8 up or from −8 down.
Assay [3] can be described thus: probe aNOTCH3 binding on compound microarray – biochemical, small-molecule microarray, 635/667 nm fluorescence, primary screen (AID 1120).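 Also: probe is a biotin-tagged antibody raised against NOTCH3 rather than NOTCH3 protein; score merges spot fluorescence near 667 nm with spot signal to noise.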 The settings on record: higher = more signal.
The nature of assay [4]: probe aNOTCH2 binding on compound microarray – biochemical, small-molecule microarray, 635/667 nm fluorescence, primary screen (AID 1121).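 Also: score merges feature fluorescence read at 667 nm with its signal to noise.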 The settings on record: higher = more signal.
Assay [5] concerns the target Carbonic anhydrase 2 (Homo sapiens) (UniProt P00918). Briefly: compounds binding carbonic anhydrase 2 – biochemical, small-molecule microarray, Alexa647-labelled CAII, profiling panel (AID 1122). The following applies: CAII-A647 binding fluorescence, higher = more signal.
Assay [6] can be described thus: COS7 lysate on small-molecule microarray, probe aHis, 635 nm (AID 1123).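 Also: z-score combines 667nm fluorescence intensity with signal-to-noise per printed compound spot.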 The settings on record: COS7 cell lysate, fluorescence, higher = more signal.
Assay [7] is described as follows: probe aLAP1 signal on lysate-treated microarray – cell lysate, small-molecule microarray, COS7 lysate, primary screen (AID 1124).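 Also: lysate comes from COS7 cells expressing LAP1 and is applied at 0.3 µg/mL; score merges spot fluorescence near 667 nm with signal-to-noise over triplicate slides.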 The settings on record: probe aLAP1, fluorescence, higher = more signal.
Assay [8] has as its system Sam68 (KHDRBS1). Briefly: compounds binding KHDRBS1 protein – biochemical, small-molecule microarray, 635 nm fluorescence, primary screen (AID 1125).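 Also: score merges 667 nm channel intensity with signal to noise over triplicate slides.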 The settings on record: higher = more signal.
The subject of assay [9] is Chordin-like protein 2 (CHRDL2). In words: compounds binding chordin-like 2 – biochemical, small-molecule microarray, 635 nm fluorescence, primary screen (AID 1126).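 Also: printed compound slides probed with Chrdl2 protein at 4 µg/mL for 1 h at 4 C; score merges 667 nm emission intensity with signal to noise over three replicate slides.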 The settings on record: fluorescence 635 nm, higher = more signal.
Assay [10] concerns the target Concanavalin-A (Canavalia ensiformis) (UniProt P02866). In words: compounds binding concanavalin A lectin – biochemical, small-molecule microarray, Alexa647 label, 635 nm, artefact control for SMM control protein annotation, primary screen (AID 1127).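 Also: z combines 667 nm emission intensity with signal-to-noise across three replicate slides.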 The settings on record: ConA-A647 binding fluorescence, higher = more signal.
Assay [11] in a line: compounds binding Alexa647 anti-His antibody – biochemical, small-molecule microarray, 635 nm fluorescence, artefact control for SMM control protein annotation, primary screen (AID 1128).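 Also: score merges feature fluorescence with signal-to-noise for each printed compound spot.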 The following applies: higher = more signal.
Assay [12] concerns Human papillomavirus type 1a E7 protein (residues 1-88). Briefly: HPV1a E7 small-molecule binders, primary screen, biochemical, small-molecule microarray, residues 1-88, 635 nm (AID 1129). The following applies: small-molecule microarray binding, fluorescence 635 nm; higher = more signal.
Assay [13] has as its target Focal adhesion kinase 1 (Homo sapiens) (UniProt Q05397). Briefly: PTK2 protein binding on printed compound slides – biochemical, small-molecule microarray, 635/667 nm fluorescence, BSA, DTT, primary screen (AID 1130).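 Also: composite of spot emission at 667 nm and signal to noise over triplicate slides.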 The settings on record: 635 nm fluorescence, higher = more signal.
Assay [14] relates to Fibrinogen (Alexa647-labelled). Briefly: Alexa647-fibrinogen binding to printed small molecules – biochemical, small-molecule microarray, 635/667 nm fluorescence, artefact control for SMM control-protein annotation, profiling panel (AID 1131).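 Also: z-score merges 667 nm fluorescence with per-spot signal-to-noise over triplicate slides.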 The settings on record: fibrinogen-A647 binding fluorescence, higher = more signal.
For assay [15], the target named is Follistatin (Homo sapiens) (UniProt P19883). In words: FST protein binding to printed compounds – biochemical, small-molecule microarray, 635/667 nm fluorescence, primary screen (AID 1132). The following applies: 635 nm fluorescence, higher = more signal.
Assay [16] deals with Fibroblast growth factor 2 (Homo sapiens) (UniProt P09038). Briefly: basic fibroblast growth factor binding to printed compounds – biochemical, small-molecule microarray, 635/667 nm fluorescence, primary screen (AID 1133). The following applies: FGF2, fluorescence 635/667, higher = more signal.
Assay [17] in a line: JC-1 mitochondrial potential readout, lung cancer cells – cell-based, A549, JC-1 fluorescence, basal, 24 h, 100 nL, profiling panel (AID 1138).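 Also: A549 lung adenocarcinoma cells under basal conditions with no added stimulus; test concentration not given here.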 The following applies: higher = more signal.
Assay [18] concerns Lefty1. In words: Lefty1 protein binding to printed compounds – biochemical, small-molecule microarray, 635/667 nm fluorescence, primary screen (AID 1139). The settings on record: fluorescence 635/667, higher = more signal.
Assay [19] relates to wheat germ agglutinin (Triticum aestivum), Alexa647-labelled. In words: Alexa647-WGA lectin binding to printed small molecules – biochemical, small-molecule microarray, 635/667 nm fluorescence, artefact control for SMM control-protein annotation, profiling panel (AID 1140).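 Also: score merges 667 nm feature emission with signal to noise over triplicate slides.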 The settings on record: WGA-A647 binding, 635 nm fluorescence, higher = more signal.
Assay [20] deals with Luciferin 4-monooxygenase (Photinus pyralis) (UniProt P08659). Briefly: inhibition of purified Photinus pyralis luciferase – biochemical, luminescence, purified enzyme, 2006 set, primary screen (AID 1141).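 Also: cell-free assay with purified firefly luciferase at 100 ng per well in PBS; test concentration not given here.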 The following applies: purified firefly luciferase, SteadyGlo luminescence, 30 min; higher = more signal, called active from +8 up or from −8 down.
Sequence of Luciferin 4-monooxygenase (Photinus pyralis) (P08659 whole entry, looked up): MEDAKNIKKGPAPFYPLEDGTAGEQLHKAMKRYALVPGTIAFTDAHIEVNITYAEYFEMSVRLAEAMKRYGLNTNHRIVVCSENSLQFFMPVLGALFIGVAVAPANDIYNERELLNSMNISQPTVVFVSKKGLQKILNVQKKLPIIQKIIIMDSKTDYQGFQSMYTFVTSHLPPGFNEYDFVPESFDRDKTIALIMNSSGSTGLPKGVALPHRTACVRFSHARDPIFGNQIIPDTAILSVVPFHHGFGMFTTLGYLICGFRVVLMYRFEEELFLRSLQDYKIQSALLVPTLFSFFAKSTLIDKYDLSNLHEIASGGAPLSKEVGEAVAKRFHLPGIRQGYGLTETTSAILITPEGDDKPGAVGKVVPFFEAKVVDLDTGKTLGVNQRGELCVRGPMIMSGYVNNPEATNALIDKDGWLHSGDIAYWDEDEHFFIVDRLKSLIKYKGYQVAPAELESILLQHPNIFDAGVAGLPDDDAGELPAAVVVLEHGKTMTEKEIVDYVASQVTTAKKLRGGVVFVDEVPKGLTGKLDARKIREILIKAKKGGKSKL

Sequence of Albumin (Bos taurus) (P02769 whole entry, looked up): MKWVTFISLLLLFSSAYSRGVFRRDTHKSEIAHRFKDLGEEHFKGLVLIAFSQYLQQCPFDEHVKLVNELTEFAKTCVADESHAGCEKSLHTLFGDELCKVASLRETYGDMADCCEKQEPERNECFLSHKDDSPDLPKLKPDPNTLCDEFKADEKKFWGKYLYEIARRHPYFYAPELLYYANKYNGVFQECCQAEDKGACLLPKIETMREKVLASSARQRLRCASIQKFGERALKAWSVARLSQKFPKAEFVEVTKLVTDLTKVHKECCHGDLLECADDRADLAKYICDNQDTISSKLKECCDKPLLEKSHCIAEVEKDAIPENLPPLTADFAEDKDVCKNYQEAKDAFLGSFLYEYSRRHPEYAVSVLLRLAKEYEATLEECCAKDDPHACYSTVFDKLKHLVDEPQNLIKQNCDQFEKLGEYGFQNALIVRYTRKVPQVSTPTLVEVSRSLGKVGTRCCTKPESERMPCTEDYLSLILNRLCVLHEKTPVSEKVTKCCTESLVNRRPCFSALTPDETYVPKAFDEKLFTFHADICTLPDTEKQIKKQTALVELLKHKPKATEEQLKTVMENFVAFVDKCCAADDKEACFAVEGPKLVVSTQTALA
Sequence of Fibroblast growth factor 2 (Homo sapiens) (P09038 whole entry, looked up): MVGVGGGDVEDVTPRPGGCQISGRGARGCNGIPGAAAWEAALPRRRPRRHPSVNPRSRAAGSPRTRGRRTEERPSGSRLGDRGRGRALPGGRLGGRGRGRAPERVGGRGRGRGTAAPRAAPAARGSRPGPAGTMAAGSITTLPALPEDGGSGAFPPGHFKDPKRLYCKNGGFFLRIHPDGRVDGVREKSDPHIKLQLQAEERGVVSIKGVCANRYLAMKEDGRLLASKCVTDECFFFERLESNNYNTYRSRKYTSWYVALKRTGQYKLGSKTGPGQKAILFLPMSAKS
Sequence of Focal adhesion kinase 1 (Homo sapiens) (Q05397 whole entry, looked up): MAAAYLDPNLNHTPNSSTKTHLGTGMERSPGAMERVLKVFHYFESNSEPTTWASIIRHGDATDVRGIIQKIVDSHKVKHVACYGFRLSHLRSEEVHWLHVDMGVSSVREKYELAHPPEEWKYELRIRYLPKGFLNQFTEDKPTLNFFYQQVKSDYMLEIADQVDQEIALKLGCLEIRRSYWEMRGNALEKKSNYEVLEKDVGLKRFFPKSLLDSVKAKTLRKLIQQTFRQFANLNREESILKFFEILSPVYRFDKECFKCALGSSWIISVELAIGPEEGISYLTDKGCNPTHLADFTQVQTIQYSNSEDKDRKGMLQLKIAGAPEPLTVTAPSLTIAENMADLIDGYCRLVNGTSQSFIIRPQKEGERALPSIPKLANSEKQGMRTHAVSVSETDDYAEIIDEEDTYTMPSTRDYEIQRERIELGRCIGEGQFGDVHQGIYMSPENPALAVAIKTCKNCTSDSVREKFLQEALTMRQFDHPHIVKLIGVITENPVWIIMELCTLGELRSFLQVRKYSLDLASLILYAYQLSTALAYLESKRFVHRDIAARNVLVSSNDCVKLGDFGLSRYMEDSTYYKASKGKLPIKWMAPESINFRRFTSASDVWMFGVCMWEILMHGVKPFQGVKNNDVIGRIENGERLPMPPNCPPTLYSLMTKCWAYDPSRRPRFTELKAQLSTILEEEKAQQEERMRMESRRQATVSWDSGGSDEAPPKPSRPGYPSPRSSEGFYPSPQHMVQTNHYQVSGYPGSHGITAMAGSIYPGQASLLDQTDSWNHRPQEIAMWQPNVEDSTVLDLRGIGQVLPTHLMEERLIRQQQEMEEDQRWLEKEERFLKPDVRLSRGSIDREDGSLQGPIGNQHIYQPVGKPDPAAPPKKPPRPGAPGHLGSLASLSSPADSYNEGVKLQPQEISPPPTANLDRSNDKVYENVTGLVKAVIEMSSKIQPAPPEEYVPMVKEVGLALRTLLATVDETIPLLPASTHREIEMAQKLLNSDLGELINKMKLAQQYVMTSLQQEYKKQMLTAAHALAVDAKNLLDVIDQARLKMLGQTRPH
Sequence of Follistatin (Homo sapiens) (P19883 whole entry, looked up): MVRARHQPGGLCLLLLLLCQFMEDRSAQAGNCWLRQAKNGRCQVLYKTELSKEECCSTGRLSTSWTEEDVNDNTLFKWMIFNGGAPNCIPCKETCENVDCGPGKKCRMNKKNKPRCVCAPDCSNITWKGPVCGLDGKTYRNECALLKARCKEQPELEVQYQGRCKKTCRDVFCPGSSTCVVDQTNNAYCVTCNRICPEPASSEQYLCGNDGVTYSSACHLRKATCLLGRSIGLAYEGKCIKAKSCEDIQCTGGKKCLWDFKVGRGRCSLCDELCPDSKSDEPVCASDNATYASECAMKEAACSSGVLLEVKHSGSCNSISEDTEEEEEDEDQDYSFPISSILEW
Sequence of Concanavalin-A (Canavalia ensiformis) (P02866 whole entry, looked up): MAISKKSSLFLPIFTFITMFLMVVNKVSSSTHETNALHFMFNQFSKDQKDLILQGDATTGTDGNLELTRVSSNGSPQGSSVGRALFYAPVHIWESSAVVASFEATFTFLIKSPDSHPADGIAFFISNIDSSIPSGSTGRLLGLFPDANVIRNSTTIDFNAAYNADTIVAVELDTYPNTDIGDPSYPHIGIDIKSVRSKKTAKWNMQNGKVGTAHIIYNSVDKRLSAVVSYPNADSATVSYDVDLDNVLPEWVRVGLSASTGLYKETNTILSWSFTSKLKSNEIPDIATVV

As to `O=C1C[C@@](C(=O)O)(c2ccc([N+](=O)[O-])cc2)[C@@H](c2ccc(CO)cc2)N1C1CCCCC1`, the composite z-score in assay [1] was 0.88; in [3] it was 0.204; in assay [4], -0.0029; in [5], 0.508; in assay [6] it was 2.02; in [7], 0.281. Also, the composite z-score in assay [8] was found to be 1.34; in assay [9], 0.0583; in [10] it was 1.05; in assay [11], 1.82; in assay [12] it was 1.23; in assay [13] it was 0.54. Further, the composite z-score in assay [14] was found to be 0.953; in assay [15], 1.01; in assay [16], 0.26; in assay [18] it was 0.312; in assay [19], 0.92. In [2], the composite Z-score was 0.628 (inactive). Besides, the z-score in [17] is 0.57; in assay [20], -1.81 (inactive).
Take `O=C(NC1CC1)[C@@H]1c2ccccc2C(=O)N(CC23CC4CC(CC(C4)C2)C3)[C@H]1c1ccc(CO)cc1`: the composite z-score in assay [1] is 0.654; in assay [3] it was 0.183; in assay [4] it was -0.0495; in assay [5] it was 0.388; in [6], 2.18; in [7], 0.99. Further, the composite z-score in assay [8] is 1.31; in assay [9], 1.16; in assay [10], 1.16; in assay [11], 1.17; in assay [12], 1.12; in [13], 0.476. Besides, the composite z-score is 0.919 in [14]; 1.44 in assay [15]; 1.28 in [16]; 1.33 in [18]; 0.33 in assay [19]. Further, the composite Z-score in [2] is -0.0662 (inactive). Besides, the z-score in assay [17] was 0.0467; in assay [20] it was 0.7 (inactive).
For the molecule `COc1cc(C(O)C2C=CC3C(=O)N(c4ccccc4)C(=O)C3N2Nc2ccccc2F)cc(OC)c1OC` (stereo not given), the composite z-score in [1] came out at 0.834; in [3], 0.0436; in [4] it was 0.0409; in assay [5], 0.648; in assay [6], 3.14; in [7], 0.443. In addition, the composite z-score is 1.32 in assay [8]; -0.755 in assay [9]; 1.1 in assay [10]; 1.66 in [11]; 1.28 in [12]; 0.337 in [13]. Further, the composite z-score in assay [14] is 1.03; in [15] it was 0.233; in assay [16], -0.171; in assay [18], 0.323; in assay [19], 0.792. In addition, the composite Z-score in assay [2] was 0.0894 (inactive). Besides, the figures for the z-score in assay [17] and in assay [20] were -0.374 and -0.397 (inactive), respectively.
`C=C(COC)/C(=C/C[C@H](OC(C)=O)c1ccccc1OCCO)c1cc(C(=O)OC)ccc1OC`: the composite z-score is 0.524 in [1]; -0.129 in assay [3]; -0.113 in assay [4]; 0.467 in [5]; 1.82 in assay [6]; -0.175 in assay [7]. Besides, the composite z-score is 0.44 in [8]; -0.152 in assay [9]; 0.362 in assay [10]; 0.101 in assay [11]; 0.639 in assay [12]; 0.473 in assay [13]. The composite z-score in [14] was 0.328; in assay [15], 1.18; in assay [16], 0.54; in [18], 0.726; in [19], -0.0912. In addition, in assay [2], the composite Z-score was 0.131 (inactive). The z-score in assay [17] was 0.45; in [20] it was -0.419 (inactive).
Consider `CCCN1C(=O)[C@]2(CCC(=O)OC(C)(C)C)N=C(c3ccc(OCCCO)cc3)O[C@@H]2c2ccccc21`, for which the composite z-score in assay [1] is 0.151; in assay [3], -0.0044; in [4] it was -0.0732; in assay [5], 0.2; in [6], 1.42; in assay [7] it was 0.651. Further, the composite z-score in [8] was found to be 0.8; in [9], 0.405; in assay [10], 1.03; in assay [11], 0.144; in assay [12] it was 1.01; in assay [13], 0.497. Further, the composite z-score was found to be 0.496 in assay [14]; 1.49 in assay [15]; 0.714 in assay [16]; 0.37 in assay [18]; 0.0961 in assay [19]. Also, in assay [2], the composite Z-score is -0.12 (inactive). Further, the results for the z-score in assay [17] and in [20] were 0.719 and -1.55 (inactive), respectively.
On to `CCN(CC)c1ccc(N2CC=CC34O[C@@H]5C=CCCOC(=O)C5[C@H]3C(=O)N(C(C)CO)[C@@H]4C2=O)cc1` (stereo not given in full), for which the composite z-score in [1] was 0.653; in [3] it was 0.102; in assay [4], -0.159; in assay [5] it was 0.835; in assay [6], -0.806; in [7] it was 0.385. Besides, the composite z-score is -0.304 in assay [8]; -0.0271 in assay [9]; -0.361 in assay [10]; 1.72 in [11]; 0.649 in assay [12]; 0.339 in [13]. Moreover, the composite z-score in assay [14] is -0.943; in [15] it was 0.461; in assay [16], -0.199; in assay [18], 0.399; in assay [19], 0.329. Moreover, the composite Z-score in assay [2] was 0.195 (inactive). Moreover, the z-score in assay [17] is 0.337; in assay [20] it was -0.421 (inactive).
In the case of `[N-]=[N+]=Nc1ccccc1C[C@@]1(C(=O)NCC(O)CO)N=C(c2ccc(OCCCO)cc2)O[C@@H]1c1ccccc1` (stereo not given in full), the composite z-score is 0.579 in assay [1]; -0.152 in assay [3]; 0.0231 in [4]; 0.719 in [5]; 2.01 in [6]; 0.353 in assay [7]. In addition, the composite z-score in assay [8] was 0.206; in assay [9] it was -1.26; in [10], 0.446; in [11] it was -0.0048; in [12], 1.2; in assay [13] it was 0.206. Besides, the composite z-score is 0.54 in [14]; -0.327 in assay [15]; 0.0559 in [16]; -0.867 in assay [18]; 0.436 in [19]. In assay [2], the composite Z-score was -0.362 (inactive). For the same molecule, the figures for the z-score in assay [17] and in [20] were 1 and -2.44 (inactive), respectively.
For `C=CC[C@@]12N=C(c3ccc(OCCCO)cc3)O[C@@H]1c1ccccc1N(CCC)C2=O`, the composite z-score was 0.727 in assay [1]; 0.0968 in assay [3]; -0.0617 in assay [4]; 0.326 in [5]; 2.73 in [6]; -0.227 in assay [7]. Moreover, the composite z-score came to 1.29 in assay [8]; 1.24 in assay [9]; 1.06 in assay [10]; 2.58 in assay [11]; 1.22 in assay [12]; 0.359 in [13]. The composite z-score in assay [14] stood at 0.512; in assay [15], 1.52; in assay [16] it was 1.72; in assay [18], 1.31; in assay [19] it was 0.777. Besides, in [2], the composite Z-score is 0.414 (inactive). Besides, the results for the z-score in assay [17] and in assay [20] were 2.58 and -2.23 (inactive), respectively.
